Screening results (PubChem)
PHOSPHO1 inh – PubChem AID 1565 | Phosphoethanolamine/phosphocholine phosphatase (Homo sapiens), Q8TCT1 | recombinant PHOSPHO1, absorbance phosphatase assay | inhibition, % at 13.3 µM | actives 1.1% (n = 290,000); in the data active = inhibition above about 60%
ANO1 activ – TMEM16A chloride channel activators or potentiators, primary screen, cell-based, HTS | HEK293 TMEM16A/YFP-H148Q/I152L, iodide quench fluorescence; active compounds read low | B-score at 10 µM | actives 0.3% (n = 340,000) | AID 623877, 2012;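 active = fluorescence-ratio B-score plate-corrected deviation score at least 3 library SD below zero, with starting fluorescence score within 5 deviations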;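 also: channel opened by trigger with iodide after compound preincubation; score built on the fluorescence ratio of max minus min over baseline; more negative score means more quench and so TMEM16A activation or potentiation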
HDAC3 inh – HDAC3 deacetylase inhibitors, primary screen, biochemical, fluorescence, cell-free homogeneous. Histone deacetylase 3 (Homo sapiens), O15379. recombinant HDAC3, fluorogenic peptide/trypsin coupled. inhibition, % at 8.3 µM. actives 0.15% (n = 320,000). AID 2718, 2010; in the data active = inhibition above about 26%, passing the limit was not always enough
CHT inh – inhibitors of human choline transporter CHT | High affinity choline transporter 1 (Homo sapiens), Q9GZV3 | CHT-expressing cells, membrane potential dye, choline response; active compounds read low | B-score at 10 µM | actives 0.86% (n = 310,000) | AID 488975, 2010;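 active = B-score over 3 SD under the library average, and starting fluorescence ratio not unusually high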;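 also: choline stimulus applied at its EC90 after an EC20 pre-addition; B-score computed on integrated fluorescence ratio after choline addition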
Target sequence (Q9GZV3 whole entry, looked up): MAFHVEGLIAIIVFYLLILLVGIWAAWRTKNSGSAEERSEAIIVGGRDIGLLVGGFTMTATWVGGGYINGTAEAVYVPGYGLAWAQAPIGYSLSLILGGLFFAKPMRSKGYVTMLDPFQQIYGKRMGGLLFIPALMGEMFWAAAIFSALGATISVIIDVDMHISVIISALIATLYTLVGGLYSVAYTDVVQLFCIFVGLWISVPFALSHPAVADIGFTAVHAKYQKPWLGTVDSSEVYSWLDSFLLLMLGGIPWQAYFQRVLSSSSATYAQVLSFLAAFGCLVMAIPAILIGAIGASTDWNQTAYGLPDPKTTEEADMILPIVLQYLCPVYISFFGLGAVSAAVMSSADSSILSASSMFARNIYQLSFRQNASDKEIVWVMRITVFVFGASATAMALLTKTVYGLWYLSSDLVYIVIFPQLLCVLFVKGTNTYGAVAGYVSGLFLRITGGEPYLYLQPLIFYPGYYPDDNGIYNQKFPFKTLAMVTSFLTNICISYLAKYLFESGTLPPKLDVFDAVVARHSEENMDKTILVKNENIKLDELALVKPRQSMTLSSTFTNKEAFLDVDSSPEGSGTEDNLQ
CHT allo act – CHT positive allosteric modulators, primary screen, cell-based, membrane potential dye, choline EC20. CHT-expressing cells; active compounds read high; LV-AA mutant CHT in HEK293 cells. B-score at 10 µM. actives 0.49% (n = 310,000). AID 488977, 2010;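 active = initial fluorescence not abnormally high and integrated response B-score, plate-corrected, over 3 SD above library mean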
TMEM16A inh – TMEM16A chloride channel inhibitors, primary screen, cell-based, HTS | Anoctamin-1 (Mus musculus), Q8BHY3 | AID 588511, 2011 | HEK293 TMEM16A/YFP iodide influx fluorescence, ionomycin | normalized B-score (activity score, 25-100; higher = stronger inhibition) at 10 µM | actives 1.2% (n = 310,000);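 active = ratio plate-corrected score three or more library SD toward inhibition, starting fluorescence score within five deviations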;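 also: score derived from kinetic fluorescence span divided by baseline fluorescence per well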
* marks the source's active call; other numbers are inactive results; i = inactive; ? = inconclusive; . = not tested or not shown. The list is not random: actives were taken first. Their share in the collection is about 3.2%.

SMILES	PHOSPHO1 inh	ANO1 activ	HDAC3 inh	CHT inh	CHT allo act	TMEM16A inh
COc1ccc(S(=O)(=O)C(C#N)c2nc3ccccc3nc2N2CCCCC2)cc1 (stereo not drawn)	99.8*	i	-4.3	i	i	100*
CCOCCCN1CN(Cc2ccco2)CNC1=S	-12.2	i	9.7	i	i	i
CCc1ccc(-c2nc(CSCC(=O)N3CCN(c4ccccn4)CC3)c(C)o2)cc1	24.2	i	-7.1	i	i	100*
CCCOc1cccc(NC(=O)c2c(-c3ccccc3)noc2C)c1	8.9	i	-3.0	i	i	i
Cc1ccc(S(=O)(=O)N2[C@@H](c3ccc(Cl)cc3)C(C(=O)O)=CC[C@H]2c2cccc(C)c2)cc1	.	i	-3.5	i	i	i
CC(C(=O)O)c1ccc(-c2ccccc2)c(F)c1 (stereo not drawn)	-1.4	i	6.2	i	i	i
Cc1ccc(NC(=O)CSc2nn(-c3ccccc3)c(=S)s2)cc1S(=O)(=O)N(C)C	-28.4	i	5.8	i	i	25*
Cc1noc(C)c1CSc1nc2ccccc2n1C	0.9	i	-3.3	i	i	i
CCCc1nc2oc3c(NCc4ccccn4)ncnc3c2c2c1COC(C)(C)C2	4.7	i	-12.5	i	i	i
CC(NCC(=O)Nc1ccccc1C(=O)NC1CC1)c1cccc(C(F)(F)F)c1 (stereo not drawn)	.	i	1.4	.	.	.
CN(C)c1ccc(C(=O)c2ccc(N(C)C)c3ccccc23)cc1	-4.4	i	-6.0	i	10.4*	i
O=C(Nc1nnc(C(F)(F)F)s1)c1ccc(N2C(=O)C3C4C=CC(C4)C3C2=O)cc1 (stereo not drawn)	4.6	i	4.8	i	i	i
Cc1cc(C(=O)N/N=C2/CC(C)CC(C)(C)C2)c(C)o1 (stereo not drawn)	27.8	i	-5.2	i	i	i
c1cc(CN2CCCCC2)cc(OCCCNc2nc3ccccc3s2)c1	.	i	-11.3	i	i	i
COc1ccc(-c2cc(C(=O)OCC(=O)N(C)C3CCS(=O)(=O)C3)c3ccccc3n2)cc1OC (stereo not drawn)	1.7	i	3.5	i	i	i
Cc1ccc(NC(=O)CSc2nccc(=O)[nH]2)c(S(=O)(=O)N2CCOCC2)c1	63.6*	i	-16.2	i	i	i
Cc1ccc(C2CC(=O)N3CN(Cc4ccco4)CSC3=C2C#N)cc1 (stereo not drawn)	75.9*	i	?	i	i	i
COC(=O)c1cc(NC(=O)CN2C(=O)C(=O)N(C3CCCC3)C2=O)cc(C(=O)OC)c1	.	i	1.7	.	.	.
CCOc1ccc(OCCC(=O)Nc2ccc3c(c2)OCO3)cc1	.	i	-3.0	.	.	.
N#CC1=C2SCN(Cc3ccccc3)CN2C(=O)CC1c1ccccc1F (stereo not drawn)	82.8*	i	?	i	i	i
Cc1[nH]c2ccccc2c1C(=O)CN1CCC(C)CC1	69.5*	i	-2.9	i	i	i
COc1ccc(Cc2n[nH]c(=S)n2N)cc1OC	-9.8	i	-1.2	i	i	i
COc1ccc(C(=O)NNC(=S)NC(=O)c2ccco2)cc1	11.5	i	4.3	i	i	i
O=C(Cc1ccc(Cl)cc1Cl)Nc1ccncc1Cl	22.6	i	5.5	i	i	25*
Cc1sc(-n2c(C)ccc2C)c(C#N)c1C	95.3*	i	-1.1	i	i	i
SMILES	PHOSPHO1 inh	ANO1 activ	HDAC3 inh	CHT inh	CHT allo act	TMEM16A inh
CCn1c(C)c(C(C)=O)c(N2CCN(c3ccc(F)cc3)CC2)nc1=S	101.5*	i	2.6	i	i	i
CCOC(=O)c1cccc(NC(=O)CSc2nc3cccnc3n2C)c1	-10.2	i	2.5	i	i	i
CCc1nc(NCc2ccc3c(c2)OCO3)c2oc3ccccc3c2n1	8.3	i	20.3	i	i	i
COc1ccc(C(=O)O/N=C2\CCS(=O)(=O)c3sccc32)cc1	-19.3	i	52.1*	i	i	i
COc1cc(C(c2nnnn2C2CCCC2)N2CCc3ccccc3C2)ccc1O (stereo not drawn)	77.4*	i	-0.9	i	i	i
CC1CCCCC1NC(=O)CCCCCn1c(=S)[nH]c2ccccc2c1=O (stereo not drawn)	62.9*	i	-7.1	i	i	i
Fc1ccccc1C1c2cccn2CCN1C(=S)Nc1ccc(Br)cc1 (stereo not drawn)	-14.5	-4.58*	6.9	i	i	i
COc1ccc2c(c1)c(CC(=O)Nc1ccc(C(C)=O)cc1)c(C)n2C(=O)c1ccc(Cl)cc1	6.6	i	5.7	i	i	i
CN(CC(=O)Nc1cccc(F)c1)C(=O)/C=C/c1cc(Br)ccc1OC(F)F	.	i	0.7	i	i	i
C=CCN(C(=O)C1CSC2(C)CCC(=O)N12)c1nc(-c2ccccc2)cs1 (stereo not drawn)	.	i	.	i	i	i
COc1ccc(N2C(=O)/C(=C/c3cccs3)NC2=S)cc1	75.1*	i	11.8	i	i	i
COc1ccc(Cl)cc1NC(=O)COC(=O)C1CCCCC1	.	i	11.9	.	.	.
CCN1CCN(CCCNC(=O)c2ccc3c(c2)N(Cc2ccccc2)CCS3)CC1	33.2	i	-63.5	i	i	i
CCCCN(CC)CCCNC(=O)c1cn(CC)c2ccc(S(=O)(=O)N3CCc4ccccc4C3)cc2c1=O	-24.2	i	1.1	-12.9*	i	i
CCCCCCCCCCCCCCCC[n+]1cccc2ccccc21	6.0	i	?	i	8.74*	100*
COc1cc2c(cc1OC)[C@@H]1Cc3cc4c(cc3[C@H](C2)N1C)OCO4	-8.6	i	33.9*	i	i	i
COc1ccccc1Nc1nc(-c2sc(NC(=O)c3ccco3)nc2C)cs1	86.5*	i	-3.3	i	i	i
CCOC(=O)c1c(S(=O)(=O)NCC(=O)NCc2ccccc2Cl)c(C)n(C)c1C	61.6*	i	-1.5	i	i	i
Fc1cc(F)cc(NC(=S)N2CCC(c3ccccc3)C2)c1 (stereo not drawn)	-15.8	i	0.0	i	i	i
CC(C)C[C@H](NC(=O)c1[nH]cnc1C(=O)Nc1ccc(CNC(=O)OC(C)(C)C)cc1)C(=O)OC(C)(C)C	-7.5	i	51.7*	i	i	i
CCOC(=O)C1CCN(C(c2cc3c(C)ccc(C)c3[nH]c2=O)c2nnnn2C2CCCCC2)CC1 (stereo not drawn)	74.3*	i	7.3	i	i	i
Oc1c(Br)cc(Br)cc1CNc1cnc2ccccc2c1	39.0	i	-0.5	i	i	25*
